Test [1] concerns Plasmodium falciparum Sir2 (PF13_0152, Sir2A). As to the kind of experiment: Plasmodium falciparum Sir2A binding compounds – biochemical, small-molecule microarray, 635 nm fluorescence, primary screen (AID 1098).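 Also: score merges spot fluorescence intensity with its signal-to-noise ratio.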 The following applies: fluorescence 635 nm, higher = more signal.
Test [2] can be described thus: probe aDKK1 binding to arrayed compounds – biochemical, biotinylated probe, 635/667 nm fluorescence, primary screen (AID 1099).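 Also: score merges 667nm spot fluorescence with signal to noise across triplicate slides.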 The conditions noted are these: small-molecule microarray, higher = more signal.
The nature of test [3]: probe aCHRDL2 binding to arrayed compounds – biochemical, biotinylated probe, 635/667 nm fluorescence, primary screen (AID 1100). The conditions noted are these: small-molecule microarray, higher = more signal.
Test [4] in a line: change in splice reporter luminescence, either direction, cell-based, HEK293, spliceosome inhibition project, primary screen (AID 1101).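 Also: HEK293 cells carrying a splicing-competent luciferase reporter gene; test concentration not given here.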 The following applies: HEK293 splicing luciferase reporter, 24 h, higher = more signal, called active from +8 up or from −8 down. For orientation: Reporter assays use an easily measured gene product as a stand-in for the process of interest.
Test [5] has as its target Fibroblast growth factor 10 (Homo sapiens) (UniProt O15520). The test can be described thus: compounds binding fibroblast growth factor 10 – biochemical, small-molecule microarray, 635 nm fluorescence, primary screen (AID 1102). The following applies: FGF10 binding, fluorescence 635 nm, higher = more signal.
For test [6], the system named is glycogen synthase kinase-3 (GSK3A per assay name; protocol says GSK3B). The test can be described thus: compounds binding glycogen synthase kinase-3 – biochemical, small-molecule microarray, 635 nm fluorescence, GSK3A, primary screen (AID 1103). Also: the record names both GSK3A and GSK3B. The conditions noted are these: fluorescence 635 nm, higher = more signal.
Test [7] addresses Epidermal growth factor receptor (Homo sapiens) (UniProt P00533). The test can be described thus: compounds binding epidermal growth factor receptor – biochemical, small-molecule microarray, 635 nm fluorescence, primary screen (AID 1104).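 Also: score merges 667 nm emission intensity with spot signal to noise over triplicate slides.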 The following applies: EGFR binding, higher = more signal.
Test [8] concerns the target Follistatin-related protein 3 (Homo sapiens) (UniProt O95633). As to the kind of experiment: compounds binding follistatin-related protein 3 – biochemical, small-molecule microarray, 635 nm fluorescence, primary screen (AID 1105).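 Also: score merges emission near 667 nm and signal to noise per printed spot across three slides.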 The conditions noted are these: FSTL3 binding, higher = more signal.
Test [9] has as its target Dickkopf-related protein 1 (Homo sapiens) (UniProt O94907). The test can be described thus: small molecules binding DKK1 protein – biochemical, small-molecule microarray, 635 nm fluorescence scan, primary screen (AID 1106).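 Also: score merges emission near 667 nm with signal to noise over three replicate slides.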 The following applies: higher = more signal.
Test [10] relates to Inhibin beta A chain (activin A). As to the kind of experiment: small molecules binding activin A – biochemical, small-molecule microarray, 635 nm fluorescence scan, primary screen (AID 1107).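 Also: mouse activin A protein probed at 4.33 µg/mL on printed slides; score merges bound-protein fluorescence near 667 nm with spot signal-to-noise.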 The conditions noted are these: INHBA, higher = more signal.
In test [11] the test system is Human papillomavirus type 1a protein E7 (residues 44-93). The test can be described thus: small molecules binding HPV E7 44-93 – biochemical, small-molecule microarray, residues 44-93, 635 nm fluorescence, primary screen (AID 1108).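 Also: E7 fragment applied at 1 µg/mL in TBST for 1 h at 4 C; score combines spot fluorescence with its signal to noise ratio.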 The following applies: fluorescence 635 nm, higher = more signal.
A short description of test [12]: hepatitis C replication reporter changes, two-sided – Huh7 cells, luciferase reporter, HCV replication inhibitor project, primary screen (AID 1109).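 Also: huh7 hepatoma cells harbouring a luciferase neomycin HCV replicon reporter; luciferase luminescence as measure of HCV replicon replication; test concentration not given here.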 The following applies: Huh7 HCV replicon luciferase reporter, 48 h; higher = more signal.
The target of test [13] is Left-right determination factor 2 (Homo sapiens) (UniProt O00292). The test can be described thus: small molecules binding LEFTY2 protein – biochemical, small-molecule microarray, 635 nm fluorescence scan, primary screen (AID 1110). The following applies: higher = more signal.
Test [14] deals with Calmodulin-1 (Homo sapiens) (UniProt P0DP23). As to the kind of experiment: small molecules binding calmodulin-1 with EGTA – biochemical, small-molecule microarray, Cy5-labelled CALM1, profiling panel (AID 1111).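 Also: labelled calmodulin applied in Tris saline Tween buffer holding calcium plus EGTA and DTT.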 The conditions noted are these: Cy5-CALM1 binding fluorescence, higher = more signal.
Test [15] has the same target. As to the kind of experiment: small molecules binding Ca-loaded calmodulin-1 – biochemical, small-molecule microarray, Cy5-labelled CALM1, plus calcium, artefact control for SMM control-protein annotation, profiling panel (AID 1112).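 Also: score merges spot fluorescence with signal to noise from triplicate slides.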 The conditions noted are these: Cy5-CALM1 binding fluorescence, higher = more signal.
Test [16] is described as follows: probe aWnt5a binding to arrayed compounds – biochemical, biotinylated probe, 635/667 nm fluorescence, primary screen (AID 1113).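 Also: score merges 667 nm fluorescence intensity with signal-to-noise per printed feature.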 The conditions noted are these: small-molecule microarray, higher = more signal.
Test [17] can be described thus: probe aShh binding to arrayed compounds – biochemical, biotinylated probe, 635/667 nm fluorescence, primary screen (AID 1114).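 Also: probe is biotin-labelled aShh protein from a stem cell growth factor screen; measures binding of labelled protein to compounds printed on the slide; score merges feature fluorescence at 667 nm with signal-to-noise.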 The following applies: small-molecule microarray, higher = more signal.
Test [18] is described as follows: probe aNog binding to arrayed compounds – biochemical, biotinylated probe, 635/667 nm fluorescence, primary screen (AID 1115).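 Also: probe is biotinylated aNog protein used at 0.15 µg/mL for 1 h at 4 C; z-score combines 667 nm fluorescence of each spot with its signal to noise.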 The following applies: small-molecule microarray, higher = more signal.
Test [19] addresses Torsin-1A-interacting protein 1 (Homo sapiens) (UniProt Q5JTV8). The test can be described thus: compound microarray binding of lysate hLAP1 – cell lysate, small-molecule microarray, COS7 lysate, 635/667 nm fluorescence, primary screen (AID 1116). The conditions noted are these: 635 nm fluorescence, higher = more signal.
Test [20] has as its target Alpha-bungarotoxin (Bungarus multicinctus) (UniProt P60615). The test can be described thus: compounds binding labelled alpha-BTX control protein – biochemical, small-molecule microarray, Alexa647 label, 635/667 nm fluorescence, artefact control for SMM control protein annotation, profiling panel (AID 1117). The following applies: alpha-BTX-A647 binding fluorescence, higher = more signal.

Each structure is given as a SMILES string. Calls of active or inactive are those of the source.

Torsin-1A-interacting protein 1 (Homo sapiens), sequence (Q5JTV8 whole entry, looked up): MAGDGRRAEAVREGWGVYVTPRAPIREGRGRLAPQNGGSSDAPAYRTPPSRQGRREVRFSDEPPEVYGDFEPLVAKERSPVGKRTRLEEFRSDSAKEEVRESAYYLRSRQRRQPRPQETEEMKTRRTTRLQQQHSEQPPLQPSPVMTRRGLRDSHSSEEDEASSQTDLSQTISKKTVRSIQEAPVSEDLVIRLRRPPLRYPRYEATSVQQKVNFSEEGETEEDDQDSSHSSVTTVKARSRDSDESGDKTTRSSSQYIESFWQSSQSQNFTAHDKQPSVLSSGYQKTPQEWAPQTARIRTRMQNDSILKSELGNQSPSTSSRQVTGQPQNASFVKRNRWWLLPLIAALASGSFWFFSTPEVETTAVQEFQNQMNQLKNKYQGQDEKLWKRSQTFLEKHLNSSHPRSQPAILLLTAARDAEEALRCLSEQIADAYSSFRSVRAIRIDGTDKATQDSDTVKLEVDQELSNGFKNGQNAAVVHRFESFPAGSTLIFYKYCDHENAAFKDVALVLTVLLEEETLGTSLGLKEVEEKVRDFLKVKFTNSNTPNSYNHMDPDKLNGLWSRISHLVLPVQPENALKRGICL
Fibroblast growth factor 10 (Homo sapiens), sequence (O15520 whole entry, looked up): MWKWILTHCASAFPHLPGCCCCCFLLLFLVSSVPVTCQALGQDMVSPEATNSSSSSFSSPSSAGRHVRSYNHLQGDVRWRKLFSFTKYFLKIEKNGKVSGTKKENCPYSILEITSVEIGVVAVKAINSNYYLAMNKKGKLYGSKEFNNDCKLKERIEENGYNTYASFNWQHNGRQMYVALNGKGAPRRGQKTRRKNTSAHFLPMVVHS
Left-right determination factor 2 (Homo sapiens), sequence (O00292 whole entry, looked up): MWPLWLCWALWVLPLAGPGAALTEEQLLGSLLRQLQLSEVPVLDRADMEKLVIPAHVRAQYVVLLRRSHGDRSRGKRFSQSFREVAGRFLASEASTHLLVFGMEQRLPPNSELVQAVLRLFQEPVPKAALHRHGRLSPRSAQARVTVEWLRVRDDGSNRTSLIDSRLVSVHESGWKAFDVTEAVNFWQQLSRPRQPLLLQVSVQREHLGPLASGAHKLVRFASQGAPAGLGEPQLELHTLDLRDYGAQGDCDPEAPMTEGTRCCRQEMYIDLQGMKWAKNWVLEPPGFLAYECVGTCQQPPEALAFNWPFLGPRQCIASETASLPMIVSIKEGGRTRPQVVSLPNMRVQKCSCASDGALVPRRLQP
Alpha-bungarotoxin (Bungarus multicinctus), sequence (P60615 whole entry, looked up): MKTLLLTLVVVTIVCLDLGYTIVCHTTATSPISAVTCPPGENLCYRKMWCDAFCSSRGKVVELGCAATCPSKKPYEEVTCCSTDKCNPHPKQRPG
Dickkopf-related protein 1 (Homo sapiens), sequence (O94907 whole entry, looked up): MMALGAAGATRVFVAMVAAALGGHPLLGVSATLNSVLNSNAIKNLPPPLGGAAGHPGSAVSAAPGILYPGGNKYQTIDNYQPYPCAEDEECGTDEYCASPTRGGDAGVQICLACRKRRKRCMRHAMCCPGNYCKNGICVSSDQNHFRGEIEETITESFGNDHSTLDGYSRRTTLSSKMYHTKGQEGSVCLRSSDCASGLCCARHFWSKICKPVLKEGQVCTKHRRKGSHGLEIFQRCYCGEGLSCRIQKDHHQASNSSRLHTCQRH
Epidermal growth factor receptor (Homo sapiens), sequence (P00533 whole entry, looked up): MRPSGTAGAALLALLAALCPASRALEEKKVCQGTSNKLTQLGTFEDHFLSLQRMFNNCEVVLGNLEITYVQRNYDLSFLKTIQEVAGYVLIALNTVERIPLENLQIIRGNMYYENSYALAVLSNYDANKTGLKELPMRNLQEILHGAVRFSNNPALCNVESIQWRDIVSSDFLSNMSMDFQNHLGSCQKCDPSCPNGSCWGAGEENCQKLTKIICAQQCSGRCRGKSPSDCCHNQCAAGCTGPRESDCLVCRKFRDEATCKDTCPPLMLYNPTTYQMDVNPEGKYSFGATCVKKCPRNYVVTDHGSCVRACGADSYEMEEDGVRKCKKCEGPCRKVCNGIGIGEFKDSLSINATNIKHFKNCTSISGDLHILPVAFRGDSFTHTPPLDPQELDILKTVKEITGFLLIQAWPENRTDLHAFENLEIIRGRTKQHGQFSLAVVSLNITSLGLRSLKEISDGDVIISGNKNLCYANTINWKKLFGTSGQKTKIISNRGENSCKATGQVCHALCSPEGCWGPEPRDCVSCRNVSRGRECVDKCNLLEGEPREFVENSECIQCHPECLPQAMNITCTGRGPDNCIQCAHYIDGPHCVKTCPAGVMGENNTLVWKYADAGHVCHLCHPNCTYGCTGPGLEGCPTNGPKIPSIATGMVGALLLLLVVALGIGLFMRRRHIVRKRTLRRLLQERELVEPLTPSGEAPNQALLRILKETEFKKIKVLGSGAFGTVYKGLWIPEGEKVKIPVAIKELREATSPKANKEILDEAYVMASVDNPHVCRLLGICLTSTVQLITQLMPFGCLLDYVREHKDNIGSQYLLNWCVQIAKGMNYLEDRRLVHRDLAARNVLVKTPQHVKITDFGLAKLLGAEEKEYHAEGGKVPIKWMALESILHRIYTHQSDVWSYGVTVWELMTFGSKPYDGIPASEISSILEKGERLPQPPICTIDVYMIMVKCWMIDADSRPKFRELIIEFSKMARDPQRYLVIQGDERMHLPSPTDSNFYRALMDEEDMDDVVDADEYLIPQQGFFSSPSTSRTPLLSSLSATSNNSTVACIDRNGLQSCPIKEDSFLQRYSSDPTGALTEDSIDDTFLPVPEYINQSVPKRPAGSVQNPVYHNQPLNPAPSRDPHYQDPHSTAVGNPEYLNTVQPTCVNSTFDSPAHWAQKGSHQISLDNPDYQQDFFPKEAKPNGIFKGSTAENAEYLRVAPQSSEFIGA
Follistatin-related protein 3 (Homo sapiens), sequence (O95633 whole entry, looked up): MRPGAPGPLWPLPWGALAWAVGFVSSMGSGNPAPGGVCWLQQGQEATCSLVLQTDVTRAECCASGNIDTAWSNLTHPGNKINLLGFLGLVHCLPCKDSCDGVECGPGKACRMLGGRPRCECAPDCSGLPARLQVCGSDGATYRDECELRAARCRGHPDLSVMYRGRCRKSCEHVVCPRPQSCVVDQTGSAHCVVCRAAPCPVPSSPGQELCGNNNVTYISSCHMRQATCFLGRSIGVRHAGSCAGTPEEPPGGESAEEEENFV

`O=C(NCC(F)(F)F)[C@@H]1c2ccccc2C(=O)N(Cc2ccc(OC(F)(F)F)cc2)[C@H]1c1ccc(CO)cc1`: the composite z-score was 1.16 in test [1]; -0.113 in test [2]; 0.433 in test [3]; 0.347 in [5]; -0.285 in [6]; -0.0633 in test [7]. Also, the composite z-score is 0.284 in test [8]; 0.0428 in test [9]; 0.551 in [10]; 1.4 in test [11]; 0.174 in test [13]; -0.112 in test [14]. In addition, the composite z-score in [15] was 0.0084; in test [16], -0.0704; in test [17] it was 0.0839; in [18], -0.224; in [19], 0.148; in test [20], 0.173. In addition, the z-score in test [4] was -0.693 (inactive); in [12], -0.971.
On to `CCOC(=O)C1CCCCN1` (stereo not given), for which the composite z-score in [1] was 0.19; in test [2], 1.06; in [3], -0.193; in test [5] it was 0.946; in [6], 0.682; in [7] it was 0.403. The composite z-score was 0.653 in test [8]; 0.516 in test [9]; -0.104 in test [10]; 0.728 in test [11]; 0.4 in test [13]; -0.178 in test [14]. Besides, the composite z-score in test [15] was -0.483; in test [16] it was 0.312; in test [17] it was 0.444; in [18] it was 0.144; in test [19] it was 0.488; in [20] it was 0.54. The z-score is -0.283 (inactive) in test [4] and 0.417 in test [12].
With `CC(C)(C)OC(=O)CC[C@]1(C(=O)NCC(O)CO)N=C(c2ccc(OCCCO)cc2)O[C@H]1c1ccccc1` (stereo not given in full), the composite z-score in test [1] is 0.835; in test [2], 1.1; in test [3], 0.897; in test [5], 0.57; in test [6], 0.206; in [7] it was -0.516. The composite z-score in test [8] is -0.715; in test [9], -1.09; in test [10], -0.0014; in test [11], 1.32; in [13], -1.13; in test [14] it was 0.451. Besides, the composite z-score was 1.24 in [15]; -0.0403 in test [16]; -0.0904 in [17]; 0.701 in [18]; 1.93 in [19]; -0.383 in test [20]. Moreover, the figures for the z-score in [4] and in [12] were -0.495 (inactive) and -1.74, respectively.
Take `C=CCN1C(=O)[C@@]2(O[C@@H](CCn3cc([C@H](O)c4ccccc4)nn3)[C@H]([Si](C)(C)c3ccc(OC)cc3)[C@H]2C)c2cc(N3CCC3=O)ccc21`: the composite z-score in test [1] was 1.43; in [2] it was 0.0289; in test [3], 0.257; in test [5], 0.216; in [6], -0.0371; in [7], -0.0844. Moreover, the composite z-score in [8] was -0.296; in [9], -0.0607; in [10], 0.289; in [11] it was 0.627; in test [13], 0.225; in test [14], 0.249. Besides, the composite z-score in [15] is 0.294; in test [16], -0.15; in test [17], -0.138; in test [18] it was 0.15; in test [19] it was 0.116; in test [20] it was 0.359. The figures for the z-score in test [4] and in [12] were -0.429 (inactive) and -3.39, respectively.
As for `COCCOC(=O)N1C(=O)[C@@]2(c3cc(C#CC4=CCCCC4)ccc31)[C@H](c1ccc(O)cc1)N1[C@H](c3ccccc3)[C@H](c3ccccc3)OC(=O)[C@H]1[C@@H]2C(=O)N1CCN(c2ncccn2)CC1`, the composite z-score in test [1] is -0.0148; in test [2] it was -0.222; in test [3] it was 0.649; in test [5], -0.769; in test [6] it was -0.858; in test [7], -1.04. The composite z-score in [8] was -1.85; in test [9], -1.22; in test [10], -0.918; in [11], -0.444; in test [13], -0.742; in test [14], -0.676. The composite z-score was 0.451 in [15]; -0.195 in test [16]; -0.138 in test [17]; -0.445 in test [18]; -0.201 in test [19]; -1.11 in test [20]. For the same molecule, the z-score in test [4] is -0.297 (inactive); in test [12] it was -0.131.
Turning to `CC(c1ccccc1)C(O)C1C=CC2C(=O)N(c3ccccc3)C(=O)C2N1Nc1ccc([N+](=O)[O-])cc1` (stereo not given), the composite z-score in test [1] turned out to be 1.38; in [2], 0.831; in [3] it was 0.862; in [5] it was 0.781; in test [6], 1.3; in test [7], 0.424. Besides, the composite z-score was 1.23 in test [8]; -0.405 in test [9]; 0.854 in [10]; 1.46 in [11]; 0.365 in test [13]; 0.93 in [14]. Further, the composite z-score in [15] was 0.328; in [16] it was -0.001; in test [17], -0.0146; in test [18] it was 0.457; in test [19], 0.464; in test [20], 1.53. In addition, the z-score is -0.43 (inactive) in [4] and -0.0504 in test [12].

Values taken from PubChem BioAssay.
